# Experimental data reported in PubChem BioAssay (NCI).
# About 83,000 compounds went through this panel and 20% of them were active in at least one assay; those are over-represented in the sample as a whole.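 Values shown are percent growth following 48 h exposure of cells in 96-well plates to a single concentration of compound; below 10 was considered active.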 Unmarked numbers belong to inactive results. Activity calls are given as the source filed them.
# Columns and labels:
# Test in all cases: NCI-60 one-dose screen, 48 h (100 = growth as untreated, 0 = no growth, -100 = all killed)
# Conditions in all cases: 10 µM unless noted
# SK-MEL-2 melanoma = test system: SK-MEL-2 melanoma
# EKVX NSCLC = test system: EKVX NSCLC
# SN12C renal = test system: SN12C renal
# UO-31 renal = test system: UO-31 renal
# TK-10 renal = test system: TK-10 renal
# ACHN renal = test system: ACHN renal
# CAKI-1 renal = test system: CAKI-1 renal
# A498 renal = test system: A498 renal
# MOLT-4 leukemia = test system: MOLT-4 leukemia
# CCRF-CEM leukemia = test system: CCRF-CEM leukemia
SMILES,growth (SK-MEL-2 melanoma),growth (EKVX NSCLC),growth (SN12C renal),growth (UO-31 renal),growth (TK-10 renal),growth (ACHN renal),growth (CAKI-1 renal),growth (A498 renal),growth (MOLT-4 leukemia),growth (CCRF-CEM leukemia)
Cc1ncc(C(=O)Nc2ccc(CN3CCN(C)CC3)c(C(F)(F)F)c2)cc1C#Cc1cnc(N)c2ccc(C#N)cc12,-6.37% (active),50.4%,10.4%,-24.4% (active),4.43% (active),-79.6% (active),-72.6% (active),-41% (active),8.65% (active),
CCOC(=O)/C=C1\S/C(=N\Nc2cc(=O)[nH]c3ccc(Br)cc23)N(c2ccccc2)C1=O,99.3%,97.2%,78.9%,60.1%,90.8%,73%,69.9%,95.6%,21.4%,
COCCn1cc(-c2csc(-c3c[nH]c4ccc(F)cc34)n2)c2cccnc21,25.3%,38%,66.7%,38.4%,33.1%,41.9%,45.3%,9.07% (active),14.2%,20.1%
N#Cc1ccccc1-c1ccc(CN2C(=O)S/C(=C\c3ccc(Br)cc3)C2=O)cc1,102%,87.8%,91.6%,91%,110%,104%,85.4%,107%,106%,
Cc1cc(O)c(=O)cc2c1C[C@H]1CC(C)(C)/C=C/C[C@]3(C)Oc4cc(=O)c(O)cc(C)c4C[C@H]3C[C@H](O)[C@@]1(C)O2,-0.26% (active),1.96% (active),0.888% (active),-3.55% (active),12.8%,6.64% (active),0.0892% (active),12.3%,7.8% (active),
C=C(C)[C@@H]1CC[C@]2(C(=O)Nc3ccccn3)CC[C@]3(C)[C@H](CC[C@@H]4[C@@]5(C)CCCNC(C)(C)[C@@H]5CC[C@]43C)[C@@H]12,41.2%,25.3%,20.8%,55.9%,28.4%,33.4%,34.8%,18.9%,-0.121% (active),9.61% (active)
N[C@@H]1CCC[C@H]1NCCCCN1C(=O)c2cccc3cc([N+](=O)[O-])cc(c23)C1=O,78.2%,61.5%,27.4%,61.9%,44.1%,13.3%,97.7%,52.8%,-3.36% (active),1.99% (active)
O=C1C=CC2(O)OC/C(=C\c3ccccc3)C(O)=C2C1=O (centres undefined),53.4%,54.1%,-30.7% (active),-91.5% (active),11.5%,-70.5% (active),10.6%,108%,7.42% (active),
Cc1nc2sc(C(=O)Nc3ccccn3)c(N)c2cc1C(C)O (centres undefined),53.9%,86%,93.7%,78.4%,79.4%,89%,85.5%,77.1%,64.1%,
Cc1[nH]n(-c2cccc(Cl)c2)c(=O)c1/C=C1\C=c2ccccc2=CC1=O,38.1%,51.3%,23.6%,66.6%,17.2%,-36.1% (active),35%,107%,44.2%,
CCCCCc1ccc(S(=O)(=O)Nc2cc(-c3csc(NC(C)=O)n3)ccc2N2CCN(C)CC2)cc1,81.3%,78.2%,61.4%,49.4%,99.3%,54.6%,64.1%,66.2%,12.4%,
CC(C)=CC(=O)N[C@H]1CC[C@]2(C)C3CC[C@]4(C)C(C(C)N(C)C)=CCC4C3CCC2[C@H]1O (some centres undefined),106%,57.7%,70.1%,-48% (active),85.7%,58.6%,79.4%,66.1%,48.1%,
COc1cc(-c2cc(-c3ccc(Nc4nc(Nc5ccc(Cl)cc5)nc(Nc5ccc(Cl)cc5)n4)cc3)no2)cc(OC)c1OC,55.2%,67.1%,106%,61.6%,108%,78.9%,75.4%,68.3%,-10.3% (active),
O=C(Nc1ccccc1O)c1ccc(CNc2ccnc(C(F)(F)F)c2)cc1,52.4%,52.7%,48.8%,29.2%,96.2%,43%,29.6%,66.4%,9.24% (active),
